# Reference: PubChem BioAssay (NCATS)
# Values joined by “and” are separate entries in the source; they are usually repeats but may differ in a detail not shown here. Equal entries are not always repeated. Records with an inconclusive call do not appear. Entries that show only a call come without a potency. Values without a mark were called inactive. Active and inactive are the calls of the source. The call rests on the fitted dose curve; in most records, active means well fitted curve in the direction sought with a large enough effect; inconclusive means small, poorly fitted or top-dose-only effect, or another doubt; inactive means no such curve, though single readings can be large; an effect the other way counts as inactive or inconclusive.
# How the values were obtained:
# [1] = target: Cellular tumor antigen p53 (Homo sapiens) (UniProt P04637); assay: Primary qHTS for small molecule compounds that upregulate eGFP-tagged delta133p53alpha (in N-terminal) cells. (AID 2060322); conditions: NCI-H358 eGFP-delta133p53alpha fluorescence, 24 h; activation: stronger effect = higher value; further: nearly all actives have a fitted effect of over 75% in size; further: potency means the concentration at half of the fitted maximal effect; on activation: series mostly up to about 56 µM
# Sequence of Cellular tumor antigen p53 (Homo sapiens) (P04637 whole entry, looked up): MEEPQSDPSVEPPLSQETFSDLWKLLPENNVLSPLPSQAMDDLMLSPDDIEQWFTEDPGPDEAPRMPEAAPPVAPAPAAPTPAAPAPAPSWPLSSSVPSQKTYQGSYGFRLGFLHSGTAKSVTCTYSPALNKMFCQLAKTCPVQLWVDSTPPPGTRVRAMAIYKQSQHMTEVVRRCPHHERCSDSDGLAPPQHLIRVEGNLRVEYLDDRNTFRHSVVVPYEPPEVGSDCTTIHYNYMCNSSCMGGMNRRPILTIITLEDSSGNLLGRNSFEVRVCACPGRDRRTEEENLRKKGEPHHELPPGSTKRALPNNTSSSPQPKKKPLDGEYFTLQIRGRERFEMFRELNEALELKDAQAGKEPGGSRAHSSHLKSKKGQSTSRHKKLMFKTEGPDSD
# In short: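 NCI-H358 cells pre-induced 24 h with 10 ng/ml doxycycline to express N-terminal eGFP-delta133p53alpha, then dosed 24 h at 37C without doxycycline; fixed, Hoechst-stained, GFP intensity by laser scanning cytometry, normalized to DMSO (0%) and 57.5 uM 5-azacytidine (100%).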
# [2] = target: Aldehyde dehydrogenase, mitochondrial (Homo sapiens) (UniProt P05091); assay: qHTS for Inhibitors of the Aldehyde Dehydrogenase Family (ALDH2) Primary screen (AID 2061308); further: nearly all actives have a fitted effect of over 55% in size
# [3] = target: Retinaldehyde dehydrogenase 3 (Homo sapiens) (UniProt P47895); assay: qHTS for Inhibitors of the Aldehyde Dehydrogenase Family (ALDH1A3) Primary screen (AID 2061315)
# [4] = BET inhibitor-based combinations targeting novel dependencies in MECOM-rearranged (r) AML: SET-2 cell line (AID 2202231); conditions: SET-2 AML cells viability, CellTiter-Glo luminescence, 48 h; viability: stronger effect = lower value, concentration not given here; further: nearly all actives have a fitted effect of over 35% in size; further: potency means the concentration at half of the fitted maximal effect
# In short: (§1)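 Here, 11-point titrations of each agent were applied to 500 seeded cells and incubated 48 hr; CellTiter-Glo signal, scaled against DMSO and empty wells, was integrated as AUC, then Z-scored within the individual line.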
# [5] = BET inhibitor-based combinations targeting novel dependencies in MECOM-rearranged (r) AML: MV-4-11 cell line (AID 2202233); further: nearly all actives have a fitted effect of over 45% in size; further: potency means the concentration at half of the fitted maximal effect
# In short: (§2)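 Normalized to DMSO and empty-well controls, the luminescence data from CellTiter-Glo after 48 hr drug exposure were fitted across 11 concentrations. Reported metrics are area under the dose-response curve and its Z-transformed form.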
# [6] = BET inhibitor-based combinations targeting novel dependencies in MECOM-rearranged (r) AML: HNT-34 cell line (AID 2202234); further: nearly all actives have a fitted effect of over 35% in size; further: potency means the concentration at half of the fitted maximal effect
# In short: as §2
# [7] = BET inhibitor-based combinations targeting novel dependencies in MECOM-rearranged (r) AML: AML-191 cell line (AID 2202236; further: nearly all actives have a fitted effect of over 35% in size; further: potency means the concentration at half of the fitted maximal effect)
# In short: as §1
# [8] = BET inhibitor-based combinations targeting novel dependencies in MECOM-rearranged (r) AML: AML-194 cell line (AID 2202237; further: nearly all actives have a fitted effect of over 40% in size; further: potency means the concentration at half of the fitted maximal effect)
# In short: as §1
# [9] = BET inhibitor-based combinations targeting novel dependencies in MECOM-rearranged (r) AML: OCI-AML3 cell line (AID 2202232); conditions: Potency: OCI-AML3 viability; further: nearly all actives have a fitted effect of over 35% in size; further: potency means the concentration at half of the fitted maximal effect
# In short: as §1
# [10] = BET inhibitor-based combinations targeting novel dependencies in MECOM-rearranged (r) AML: UCSD-AML1 cell line (AID 2202235); further: nearly all actives have a fitted effect of over 40% in size; further: potency means the concentration at half of the fitted maximal effect
# In short: as §2
Compound,activation [1],Potency [2],Potency [3],Potency [4],Potency [5],Potency [6],Potency [7],Potency [8],Potency [1],viability [4] [%],Potency [9],Potency [10]
Cc1cn(CCN2CCN(c3ccccc3-c3cc(C#N)cc(C(=O)NCCCN4CCCC4)c3)CC2)c2ccccc12,15.8%,inactive,inactive,23.5 µM (active),20.9 µM (active),18.6 µM (active),18.6 µM (active),18.6 µM (active),–,–,–,–
NC(=O)c1cccc(-c2cc(Nc3ccc(OC(F)(F)F)cc3)ncn2)c1,-25.2% and 10.7%,inactive,inactive,20.9 µM (active),16.6 µM (active),1.86 µM (active),–,–,–,–,–,–
COc1cc2ncnc(Oc3cccc(NC(=O)Nc4cc(C(C)(C)C(F)(F)F)on4)c3)c2cc1OC,–,inactive,inactive,–,0.662 µM (active),0.209 µM (active),–,inactive,23.9 µM (active),104,–,–
CCOC(=O)c1ccnc(CNCC(=O)N(CC)CCN(C)C)c1,8.33%,inactive,inactive,–,–,–,–,inactive,–,104,inactive,inactive
CC1=C(C(=O)Nc2cc3cn[nH]c3cc2F)C(c2ccc(C(F)(F)F)cc2)CC(=O)N1 (stereo unspecified),-14.3% and -24.1%,inactive,inactive,–,–,–,–,inactive,–,110,2.95 µM (active),–
Nc1ccc(/C=C/C(=O)NCc2cc3cc(-c4ccc(C(=O)N5CCC(F)(F)CC5)cc4)cc(-c4ccc(F)cc4)c3o2)cn1,-7%,inactive,inactive,–,–,–,–,18.6 µM (active),–,104,0.525 µM (active),1.18 µM (active)
Cc1n[nH]c(C)c1Cc1sc2c(c1C(=O)N1C[C@H](O)CO1)c(=O)n(C)c(=O)n2CC(C)C,19.3% and -2.33%,inactive,inactive,–,inactive,inactive,inactive,inactive,–,111,–,inactive
Cc1c(NC(=O)c2ccc(C(C)(C)C)cc2)cccc1-c1cn(C)c(=O)c(Nc2ccc(C(=O)N3CCOCC3)cc2)n1,63.1% and -9.82%,inactive,inactive,16.6 µM (active),–,–,–,inactive,–,–,inactive,inactive
NC(=O)c1ccc(N(C(N)=O)c2c(F)cccc2F)nc1-c1ccc(F)cc1F,24.3% and 1.79%,inactive,inactive,–,inactive,inactive,inactive,inactive,–,106,–,inactive
O=C(Nc1ccccc1-c1cn2c(CN3CCNCC3)csc2n1)c1cnc2ccccc2n1,-29.5%,inactive,inactive,8.33 µM (active),5.25 µM (active),20.9 µM (active),7.42 µM (active),8.33 µM (active),–,–,–,–
CO[C@H]1C[C@@H]2CC[C@@H](C)[C@@](O)(O2)C(=O)C(=O)N2CCCC[C@H]2C(=O)O[C@H]([C@H](C)C[C@@H]2CC[C@@H](OP(C)(C)=O)[C@H](OC)C2)CC(=O)[C@H](C)/C=C(\C)[C@@H](O)[C@@H](OC)C(=O)[C@H](C)C[C@H](C)/C=C/C=C/C=C/1C,3%,inactive,inactive,23.5 µM (active),14.8 µM (active),–,–,–,–,–,–,0.0033 µM (active)
O=C(O)CCCCCC(=O)NN=C1CCCC1,-11%,inactive,inactive,–,inactive,inactive,inactive,inactive,–,108,–,inactive
Cc1cc2c(cc1C1(c3ccc(C(=O)O)cn3)CC1)C(C)(C)CCC2(C)C,-11.7% and 0.333%,inactive,inactive,–,0.0209 µM (active),inactive,inactive,inactive,–,114,–,inactive
CCCCOC(=O)NS(=O)(=O)c1sc(CC(C)C)cc1-c1ccc(Cn2ccnc2)cc1,6.25%,inactive,inactive,–,–,–,–,inactive,–,80.2,inactive,inactive
Cc1sc2c(c1C)C(c1ccc(Cl)cc1)=N[C@@H](CC(=O)Nc1ccc(OCCOCCOCCOCCNc3cccc4c3C(=O)N(C3CCC(=O)NC3=O)C4=O)cc1)c1nnc(C)n1-2 (stereo partly specified),59%,inactive,inactive,1.05 µM (active),0.0417 µM (active),0.0148 µM (active),0.0833 µM (active),0.0525 µM (active),–,–,–,0.0209 µM (active)
CC1(C)[C@@H](O)CC[C@]2(C)[C@H]3C(=O)C=C4[C@@H]5C[C@@](C)(C(=O)O)CC[C@]5(C)CC[C@@]4(C)[C@]3(C)CC[C@@H]12,29.7%,inactive,inactive,–,inactive,inactive,–,inactive,–,112,–,inactive
CCCOc1ccn2c(C(C)=O)cc(-c3ccccc3S(C)(=O)=O)c2c1,-0.333%,inactive,inactive,–,18.6 µM (active),18.6 µM (active),18.6 µM (active),inactive,–,93,–,inactive
